Experiment [1] in a line: qHTS to identify inhibitors of the type 1 interferon - major histocompatibility complex class I in skeletal muscle: primary screen against the NCATS Pharmaceutical Collection (AID 1347407).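 Further: luminescence of HiBiT knocked into endogenous HLA-B as interferon-induced MHC class I level.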 The method, boiled down: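 Immortalized human myoblasts (C25cl48) with HiBiT knocked into endogenous HLA-B*08:01 were stimulated with 4.0 ng/ml IFN-beta and treated with compounds ([…] top 46 uM) for 24 hrs at 37 C. HiBiT lytic luminescence read.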

Experiment [2] deals with Protein phosphatase 1D (Homo sapiens) (UniProt O15297). The experiment is described as follows: RapidFire Mass Spectrometry qHTS Assay for Modulators of WT P53-Induced Phosphatase 1 (WIP1) (AID 1347424).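 Further: amount of dephosphorylated VEPPL-S-QETFS peptide product formed by WIP1; series mostly up to about 63 µM.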 The method, boiled down: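 RapidFire mass spectrometry measured dephosphorylated peptide after 5 min room-temperature reaction of 2 uM VEPPL-pS-QETFS with 10 nM WIP1 (50 mM Tris-HCl pH 7.5, 30 mM MgCl2, 0.1 mM EGTA, BSA), following 1 hr compound preincubation; 1 uM isotope-labelled product standard.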
Chain of Protein phosphatase 1D (Homo sapiens) (O15297 whole entry, looked up): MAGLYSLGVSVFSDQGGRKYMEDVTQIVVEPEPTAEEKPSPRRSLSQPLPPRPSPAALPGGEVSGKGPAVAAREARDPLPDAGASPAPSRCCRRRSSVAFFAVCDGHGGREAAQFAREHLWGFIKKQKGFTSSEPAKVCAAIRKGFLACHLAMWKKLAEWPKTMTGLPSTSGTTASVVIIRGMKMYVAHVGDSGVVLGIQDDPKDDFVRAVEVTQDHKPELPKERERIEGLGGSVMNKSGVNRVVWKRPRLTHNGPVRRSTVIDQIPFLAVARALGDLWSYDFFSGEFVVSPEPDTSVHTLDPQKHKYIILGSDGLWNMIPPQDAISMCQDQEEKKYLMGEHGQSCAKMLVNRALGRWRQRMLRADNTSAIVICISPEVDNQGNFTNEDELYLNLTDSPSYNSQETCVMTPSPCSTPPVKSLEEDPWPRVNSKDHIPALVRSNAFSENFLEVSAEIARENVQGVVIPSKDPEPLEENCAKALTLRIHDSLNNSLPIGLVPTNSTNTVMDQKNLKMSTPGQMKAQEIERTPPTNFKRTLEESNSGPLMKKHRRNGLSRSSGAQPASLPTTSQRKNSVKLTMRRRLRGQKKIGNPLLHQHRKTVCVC

The nature of experiment [3]: Primary qHTS for inhibitors of SARS-S pseudo-typed particle cell entry (AID 1479145; calls by dose curve; further: nearly all actives have a fitted effect of over 45% in size; further: potency means the concentration at half of the fitted maximal effect). (In qHTS, concentration-response curves come from the screen itself.)
Experiment [4] concerns the target Protein phosphatase 1D (Homo sapiens) (UniProt O15297). The experiment in a line: Rhodamine-PBP qHTS Assay for Modulators of WT P53-Induced Phosphatase 1 (WIP1) (AID 1347425). The method, boiled down: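 Read-out: Rhodamine-PBP fluorescence (ex 525/em 598 nm) for released Pi, read each minute for 11 min after adding 10 uM VEPPL-pS-QETFS; signal taken as f1 minus pre-substrate f0. Enzyme 5 nM WIP1 with 1 hr room-temperature compound preincubation.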

A short description of experiment [5]: qHTS to identify inhibitors of the type 1 interferon - major histocompatibility complex class I in skeletal muscle: primary screen against the NCATS Mechanism Interrogation Plate v5.0 (MIPE) Libary (AID 1347411). Further: nearly all actives have a fitted effect of over 65% in size. The method, boiled down:
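HLA-B HiBit myoblasts, dexamethasone-free medium + 4 ng/ml IFN-b, 24 h compound, 11-pt 1:3 from 46 uM final. Readout: Nano-Glo HiBiT lytic luminescence after 10 min lysis, RT.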

Molecules are shown by their SMILES. Inconclusive results are not listed. Entries that show only a call come without a potency. The source made the active and inactive calls. Unless noted, the call rests on the fitted dose curve; in most records, active means well fitted curve in the direction sought with a large enough effect; inconclusive means small, poorly fitted or top-dose-only effect, or another doubt; inactive means no such curve, though single readings can be large; an effect the other way counts as inactive or inconclusive.

In the case of `Oc1ccc(Cl)cc1Cc1ccccc1`, the Potency result in experiment [1], in experiment [2] and in experiment [3] was “inactive” each time.

As to `CN1CCN(C(=O)O[C@H]2c3nccnc3C(=O)N2c2ccc(Cl)cn2)CC1`, the Potency entry in experiment [1], in experiment [2] and in experiment [3] was “inactive” throughout. In addition, the compound was classed as inactive in experiment [4].

In the case of `CC(C)(C)CC(C)(C)c1ccc(O)cc1`, the Potency result in experiment [1], in experiment [2] and in experiment [3] was “inactive” each time. For the same compound, the outcome in experiment [4] was inactive.

For `CNC(=O)c1ccc(N2C(=S)N(c3ccc(C#N)c(C(F)(F)F)c3)C(=O)C23CCC3)cc1F`, the Potency entry in experiment [5] was “inactive”.

Turning to `COC(=O)[C@H]1[C@H]2C[C@@H]3c4[nH]c5cc(OC)ccc5c4CCN3C[C@H]2C[C@@H](OC(=O)c2cc(OC)c(OC)c(OC)c2)[C@@H]1OC`, in experiment [3], the Potency result is “inactive”.

As for `CN(C)CCN(C)CCc1ccc(Cl)c(Cl)c1`, the Potency result in experiment [5] was “inactive”.

As to `Nc1ccn([C@@H]2O[C@H](CO)[C@@H](O)C2(F)F)c(=O)n1`, the Potency in experiment [3] is 794 nM (active).

In the case of `C[C@]12CC[C@H]3[C@@H](CCC4=CC(=O)CC[C@@H]43)[C@@H]1CC[C@@H]2OC(=O)CCc1ccccc1`, the Potency result in experiment [1], in experiment [2] and in experiment [3] was “inactive” each time. Further, the compound was classed as inactive in experiment [4].

For the compound `C=C(C)[C@H]1Cc2c(ccc3c2O[C@@H]2COc4cc(OC)c(OC)cc4[C@@H]2C3=O)O1`, the Potency result in experiment [2] and in experiment [3] was “inactive” throughout. The result in experiment [4] was inactive.

Turning to `CC(=O)Nc1cc([As](=O)(O)O)ccc1O`, the Potency result in experiment [1] and in experiment [3] was “inactive” each time. In addition, in experiment [4], the outcome was inactive.

For the compound `CCCCOCCOCCOCc1cc2c(cc1CCC)OCO2`, the Potency entry in experiment [3] was “inactive”.

Consider `CC12CC3CC(C)(C1)CC(N)(C3)C2`, for which the Potency entry in experiment [3] was “inactive”.

In the case of `CCOC(=O)[C@H](CCc1ccccc1)N[C@@H](C)C(=O)N1[C@H](C(=O)O)C[C@@H]2CCC[C@@H]21`, in experiment [3], the Potency result was “inactive”.

Take `CN1C(=O)CC(C)(c2ccccc2)C1=O` (centres undefined): the Potency entry in experiment [3] was “inactive”.

These data come from PubChem BioAssay (NCATS).
